This is part of a sample that, as a whole, favours compounds with a hit. Of some 83,000 tested, about 20% had one in any assay.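 Step 1: grow cells in 96-well plates. Step 2: add test compound at a single concentration. Step 3: incubate 48 h. Step 4: record percent growth.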 Values without a mark were called inactive. Calls of active or inactive are those of the source. Rule for the calls: active = growth percent below 10; inactive = the rest.

The subject of the assay is HL-60(TB) leukemia. The assay can be described thus: NCI-60 one-dose screen, 48 h (100 = growth as untreated, 0 = no growth, -100 = all killed). The conditions noted are these: 10 µM unless noted.
In the case of `COc1ccc2c(c1)c(CC(=O)[Se]CCC#N)c(C)n2C(=O)c1ccc(Cl)cc1`, the growth is -43.8% (active).
For the compound `O=C(Nc1ccc(Cl)c(C(F)(F)F)c1)Nc1ccc2oc(=O)ccc2c1`, the growth is 26%.
On to `NS(=O)(=O)c1ccc(-n2cc(CN3CCNCC3)nn2)cc1`, for which the growth is 107%.
For `Oc1ccc(CSc2nnc(-c3ccccc3)o2)c2cccnc12`, the growth is 7.7% (active).
Next, `N#Cc1nc(-c2ccccc2)oc1N1CC[C@@H](CO)C1`: 90.6%; `C#C[C@]1(O)CC[C@H]2[C@@H]3CC=C4c5sc(Nc6cccc(F)c6)nc5CC[C@]4(C)[C@H]3CC[C@@]21C`: -13.1% (active).

The values above are taken from PubChem BioAssay (NCI).
